# From PubChem
# Only some compounds are listed: those with a hit (about 9.3% of all), similar ones and a draw of the others.
# HCMV inh – qHTS Assay for inhibitors of the human cytomegalovirus (HCMV) | HFF cells, HCMV-luciferase reporter, 72 h; stronger effect = lower value | activity change, negative = inhibition, % at 57.5 µM | 410,000 compounds, 4.5% hits; in the data active = activity change below about -60%; inconclusive = no clear call, values can overlap the other calls; inactive = above about -39%
#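 Cell-based, HFFs, 1000 cells/well, 16 h 37C; cpds in DMSO + HCMV-luc, MOI 1 PFU/cell; 72 h 37C; OneGlo luminescence after 5 min RT; norm. to buffer vs Salinomycin 10uM.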
# FMDV antiviral – High Throughput Screening for Foot and Mouth Disease Virus Antivirals. Potency, µM (series often up to 57.9 µM), for the others: top-dose activity change, negative = inhibition, usual class: inhibitors. AID 1159524, 2015. FMDV antiviral cell-based qHTS. 410,000 compounds, 1.2% hits; calls by dose curve; tested in HEK293T cells; note: read-out not given here; potency is the fitted concentration of half-maximal effect; nearly all actives have a fitted effect of over 45% in size
# Sm TGR block – qHTS Assay for the Inhibitors of Schistosoma Mansoni Peroxiredoxins; purified TGR, DTNB reduction, TNB absorbance 405 nm; Schistosoma mansoni thioredoxin glutathione reductase (TGR), Q962Y6; 360,000 compounds, 3% hits; Potency, µM (highest dose often 114 µM), for inactives: at the highest dose activity change, negative = inhibition, most hits filed as inhibitors; AID 485364, 2010; note: potency is the fitted concentration of half-maximal effect; nearly all actives have a fitted effect of over 60% in size
#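 TGR 20 nM + NADPH 100 uM (dispensed conc.), cpd preinc 15 min RT; start with NADPH (500 uM addition) then DTNB (15 mM addition). Kinetic TNB absorbance, 405 nm filter. Four-parameter Hill fit across titration.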
# Vaccinia Venus – qHTS for Stage-Specific Inhibitors of Vaccinia Orthopoxvirus: Venus Reporter Primary qHTS | Vaccinia virus Venus reporter expression, fluorescence | Potency, µM (top dose mostly 36.5 µM), for inactives: at the top dose activity change, negative = inhibition, most hits filed as inhibitors | 330,000 compounds, 0.46% hits; calls by dose curve; tested in A549 cells; note: potency is the fitted concentration of half-maximal effect; nearly all actives have a fitted effect of over 30% in size
# HCV inh – qHTS Assay for Inhibitors of Hepatitis C Virus (HCV). Huh7.5.1 HCVcc-Cre infection, luciferase reporter, 44 h. Potency, µM (top dose mostly 41.8 µM), inactives show at the highest dose activity change, negative = inhibition, usual class: inhibitors. 340,000 compounds, 3.4% hits. AID 651820, 2012; note: potency is the fitted concentration of half-maximal effect
#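 Luciferase read-out (15 sec integration) after a 15 min room-temperature substrate step quantifies HCVcc-Cre infection. Cells, 1,000 per well, had compound added 4 h post-plating, then virus at ~0.5 moi, and were cultured 44 h.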
# Vaccinia mCherry – qHTS for Stage-Specific Inhibitors of Vaccinia Orthopoxvirus: mCherry Reporter Primary qHTS; Vaccinia virus mCherry reporter infection, fluorescence; Potency, µM (highest dose often 36.5 µM), for inactives: top-dose activity change, negative = inhibition, most hits filed as inhibitors; 310,000 compounds, 0.63% hits; AID 720579, 2013; calls by dose curve; tested in A549 cells; note: potency is the fitted concentration of half-maximal effect; nearly all actives have a fitted effect of over 35% in size
# The depositor's hits bear a star; i = inactive; ? = inconclusive; / = not tested or not shown; [ ] = dose if it differs, or a comment. Unless noted, calls come from the whole dose curve; as a rule, active = well fitted curve in the direction sought with a large enough effect; inconclusive = small, poorly fitted or top-dose-only effect, or another doubt; inactive = no such curve, though single readings can be large; an effect the other way counts as inactive or inconclusive. % is set by controls: 0 for no effect and ±100 for the full control effect.
SMILES,HCMV inh,FMDV antiviral,Sm TGR block,Vaccinia Venus,HCV inh,Vaccinia mCherry
Cn1nnnc1SCCCNCc1cc(Br)ccc1OCc1ccccc1F,?,?,0%,-18%,/,-17%
CCOC(=O)C1CCN(Cc2c(O)ccc3ccccc23)CC1,38,20%,3.5µM*,/,-11%,/
CCCCNc1ncnc2oc(-c3ccco3)c(-c3ccco3)c12,/,/,/,-30%,/,-24%
Cc1ccc(-c2cc(C(=O)N3CC(C)CC(C)C3)c3ccccc3n2)o1 (configuration not stated),3,-3%,22µM*,-22%,11%,-28%
O=C(Cc1nn[nH]n1)Nc1cc(Cl)cc(Cl)c1,-13,8%,-4%,/,10%,/
O=C1C=CC(=O)N1N(c1ccccc1)c1ccccc1,3,?,2.5µM*,?,9%,-26%
COc1ccc(C(=O)N2CCCC(Nc3ccc(F)cc3)C2)cc1F (configuration not stated),-18,-21%,-21%,-8%,-9%,i
Cc1ccc(-n2nc3c(N4CCC(C(=O)N5CCC(C(N)=O)CC5)CC4)nnc(C)c3c2C)cc1,-61*,-24%,-7%,/,-8%,/
Nc1nc2c(ncn2[C@@H]2O[C@H](CNCc3cnc(N4CCOCC4)s3)[C@@H](O)[C@H]2O)c(=O)[nH]1,30,-8%,/,-10%,/,7%
Cc1cc(Sc2ncnc(N)c2[N+](=O)[O-])ncn1,/,20µM*,0.89µM*,-11%,?,i
COc1ccc(NC(=O)CN(C)C(=O)CCc2nc3cc(S(=O)(=O)N4CCOCC4)ccc3n2C)cc1,-2,-9%,3%,-5%,-1%,-17%
Cc1ccc(C(=O)NCC(=O)OCC(=O)N2CCCc3ccccc32)cc1,-2,?,-21%,-1%,13%,-12%
Cc1cc2nc(CSc3ccccc3)cc(=O)n2[nH]1,-96*,5%,-1%,3%,8%,-4%
CCN(CC)CC(=O)Nc1ccc(-c2ccc(NC(=O)CN(CC)CC)c(OC)c2)cc1OC,-12,0%,/,-20%,1.8µM*,-27%
CCOC(=O)c1c(NC(C)=O)sc2c(OCC(O)CNC(C)(C)C)c(Br)ccc12 (configuration not stated),-85*,-11%,0%,/,4.5µM*,/
CN1C2CCC1CC(NC(=O)c1ccc(Cl)cc1)C2 (configuration not stated),35,8%,13%,-1%[7.34 µM],-1%,i[7.34 µM]
CC(=O)O[C@H]1C[C@@H]2CC[C@@H]3[C@H](CC[C@]4(C)C(=O)CC[C@@H]34)[C@@]2(C)C[C@@H]1OC(C)=O,/,?,5%,4%,20%,2%
CCCCCc1cc(=O)oc2c(C(CCN(CC)CC)c3ccc(N(C)C)cc3)c(OC)cc(OC)c12 (configuration not stated),-75*,-10%,-7%,?,?,-29%
CN(C(=O)OC(C)(C)C)c1ccc(-c2nc3ccccc3s2)cc1,-95*,100µM*,/,/,/,/
NC(=S)N/N=C/c1ccc(C(F)(F)F)cc1,-88*,-4%,2%,?,-7%,1.8µM*
CC(=O)N1c2ccc(S(=O)(=O)NCCC(=O)NCc3ccc(N(C)C)cc3)cc2CC1C (configuration not stated),-17,-16%,-20%,-12%[7.34 µM],3%,i[7.34 µM]
N#CC(c1ccccc1)C1CCN(Cc2ccccc2)CC1 (configuration not stated),-9,-21%,89µM*,-10%,-7%,-4%
CN(c1cccc(Cl)c1)S(=O)(=O)c1cccc(C(=O)NCc2ccncc2)c1,?,-30%,?,/,?,/
COc1ccc(C(=O)N2CCN(S(=O)(=O)c3ccc(Br)cc3)CC2)cc1,-35,-31%,3%,/,4%,/
Cc1ccc(-c2csc3ncnc(SCC(=O)Nc4nnc(C)s4)c23)cc1,12,-1%,2%,/,5%,/
SMILES,HCMV inh,FMDV antiviral,Sm TGR block,Vaccinia Venus,HCV inh,Vaccinia mCherry
Cc1cccc(C)c1NC(=O)c1oc2c(c1C)-c1nn(Cc3ccccc3)cc1CC2,-82*,?,6%,?,/,?
Cn1nnnc1SCCCNCc1cc(Br)ccc1OCc1ccccc1,-63*,?,-1%,-29%,/,-27%
CCCN(CCC)C(=O)CSc1nc2n[nH]c(C)c2c(=N)n1-c1ccc(OC)cc1,28,22µM*,1%,?,?,/
CC1CCN(S(=O)(=O)c2cc(C(=O)N3CCN(c4ccccc4)CC3)ccc2Br)CC1,-76*,-19%,/,?,/,-26%
Cc1ccc2cc(C#N)c(NCCNC(=O)C3CC3)nc2c1C,-88*,?,-6%,/,10µM*,/
Cc1ccc(S(N)(=O)=O)c(C)c1-n1cnnn1,-31,21%,11%,2%,0%,2%
CCn1c(SCC(=O)N/N=C/c2c[nH]c3ccccc23)nnc1-c1ccc(C(C)(C)C)cc1,-75*,?,-19%,-25%,?,?
CN(C)CCNC(=O)c1ccc(Cl)s1,11,4%,-9%,/,9%,/
OCCN1CCN(Cc2cccc(Oc3ccc(Cl)cc3)c2)CC1,-27,-1%,-4%,-17%,11µM*,-16%
Cc1ccc(NCc2nnc(SCC(=O)c3ccccc3)o2)c(C)c1,-11,-18%,-7%,/,-21%,/
Cc1ccc(C(C)C)cc2c(C)ccc1-2,6,-21%,/,-14%,35µM*,i
Cc1c(C(=O)NCCc2ccccc2)oc2ccc(S(=O)(=O)N3CCC4(CC3)OCCO4)cc12,-15,?,-2%,-13%,11µM*,-11%
COC1=C(Br)C(=O)c2nc(C)ccc2C1=O,12,40µM*,/,-24%,/,-6%
